The record followed here is PubChem BioAssay (NCATS).

For experiment [1], the target named is ATPase family AAA domain-containing protein 5 (Homo sapiens) (UniProt Q96QE3). As to the kind of experiment: Validation screen for small molecules that inhibit ELG1-dependent DNA repair in human embryonic kidney (HEK293T) cells expressing luciferase-tagged ELG1 (AID 493107).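 Note: cells co-treated with the DNA-damaging agent 5-fluorouridine alongside compound; series mostly up to about 46 µM; % is set by controls: 0 for no effect and ±100 for the full control effect; inhibitors lower the ELG1-luciferase luminescence signal; nearly all actives have a fitted effect of over 70% in size.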 An outline of the steps: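 HEK293T cells expressing luciferase-tagged ELG1 were co-treated with 5-fluorouridine and compound or DMSO for 16 hr at 37 °C, 5% CO2. Luciferase activity was then read with ONE-Glo after 30 min at room temperature; suppressed signal indicates blocked ELG1 function.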

Experiment [2] deals with Thyrotropin-releasing hormone receptor (Homo sapiens) (UniProt P34981). As to the kind of experiment: qHTS for Small Molecule Agonists and Allosteric Enhancers of Human TRH Receptor: Validation Screen for Agonists (AID 493127;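 active = calcium activation more than 3 SD above the typical response in the agonist read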;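 note: intracellular calcium rise by fluo-8 fluorescence before TRH EC20 addition; 0% is about no effect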). The following applies: TRH receptor agonist cell assay; at 2 µM; stronger effect = higher value. An outline of the steps:
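TRHR-expressing cells were plated overnight in serum-containing medium, then loaded with fluo-8 calcium dye at room temperature for 30 min–1.5 h. After a 10 s baseline, compound was pin-transferred and calcium fluorescence (ex 480/em 530) read kinetically for agonist response.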
A general note: Quantitative high-throughput screening tests each substance at several concentrations.

A short description of experiment [3]: Nrf2 qHTS screen for inhibitors: Validation (AID 493153; active = well fitted inhibition curve with a large enough effect in the main read-out, with a control signal flat, not every such curve was filed as active). The following applies: viability change: measured here: cytotoxicity max response. In short, it runs like this:
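A549 cells carrying an ARE-driven firefly luciferase reporter, in 5% FBS OPTI-MEM, were treated with compounds in concentration-response for 18-24 h at 37°C. Viability was read by CellTiter-Fluor fluorescence, then Nrf2 activity by luciferase luminescence.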

Experiment [4] is described as follows: qHTS for Inhibitors of Cell Surface uPA Generation: Validation Assay (AID 493164).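 Note: RAW 264.7 macrophage cells exposed to compound for 18 h; 0% is about no effect.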 In short, it runs like this: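 RAW 264.7, 4000 cells/well, o/n plating; cpd 7-pt 1:5 dilution 2.45 nM–38.3 uM final; 18 h, 37 C/5% CO2; ATP-Lite, 5 s luminescence exposure.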
Experiment [5] addresses Galactokinase (Homo sapiens) (UniProt P51570). As to the kind of experiment: qHTS Validation Assay for Inhibitors of Human Galactokinase (GALK) (AID 493189). Note: 0% is about no effect. An outline of the steps: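 GALK (5 nM) with 35 uM ATP and 100 uM galactose in HEPES pH 8.0 with MgCl2, NaCl, DTT and BSA. Reaction ran 1 h at room temperature. Residual ATP read by Kinase-Glo Plus luminescence.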
Experiment [6] is described as follows: Validation screen for small molecules that induce DNA re-replication in SW480 colon adenocarcinoma cells (AID 504364). Note: 0% is about no effect. An outline of the steps:
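SW480 cells seeded at 250 per well were exposed to compound or DMSO for 48 hr at 37 C, 5% CO2, then stained with Hoechst for 40 min. DNA content per nucleus was imaged (405 nm ex, 500-530 nm em).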

For experiment [7], the target named is Peptidyl-prolyl cis-trans isomerase NIMA-interacting 1 (Homo sapiens) (UniProt Q13526). As to the kind of experiment: qHTS Validation Assay to Find Inhibitors of Pin1 (AID 504536; active = well fitted inhibition curve with a large enough effect in the polarisation, with a control signal flat, not every such curve was filed as active; the % refers to the polarisation;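 note: 0% = full Pin1 enzyme wells and -100% = no-enzyme wells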). The source says:
NIH Molecular Libraries Probe Production Network [MLPCN]
NIH Chemical Genomics Center [NCGC]
The unique chemical properties of Pro allow for the adoption of two completely distinct amide bond conformations (cis and trans). Peptidyl-prolyl cis/trans isomerases (PPIases) are evolutionary conserved enzymes that catalyze cis/trans isomerization of peptidyl-prolyl peptide bonds. Distinct from all other PPIases such as cyclophilins and FK506-binding proteins (FKBPs), Pin1 binds a subset of phos.Ser/Thr-Pro-containing proteins using its protein-targeting WW domain and isomerizes only specific phos.Ser/Thr-Pro bonds, which cannot be effectively catalyzed by other known PPIases. […]
The goal of this screen is to find small-molecule inhibitors of Pin1 using a fluorescence polarization competition assay. […]
Pin1 (0.6 uM) was dispensed into black, solid 1536-well plates at 2 uL/well in 10 mM HEPES (pH 7.5), 10 mM NaCl, 0.01% Tween20, 1 mM DTT, and 1% glycerol. […] The plates were measured on a ViewLux plate reader for fluorescence polarization signal using a 480/20 nM nm excitation filter and 540/25 nM nm S and P emission filters with a 20 second exposure. The %Activity was determined from the corrected fluorescence polarization values. […]
Concentration-response curves were fitted to the signals arising from the resulting fluorescence polarization. […]

The target in experiment [8] is Phosphoglycerate kinase, glycosomal (Trypanosoma brucei brucei) (UniProt P07378). Put plainly: qHTS Validation Assay to Find Inhibitors of Phosphoglycerate Kinase (AID 504547).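 Note: control wells lack PGK and mark full inhibition.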 An outline of the steps:
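PGK activity was coupled to GAPDH (100nM final), which generates the unstable substrate 1,3-bisphosphoglycerate in-well. Reactions ran 60 minutes at room temperature in 100mM TEA pH 7.6, 5mM MgCl2, 0.01% Tween-20, then Kinase-Glo Plus luminescence was read.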

In experiment [9] the target is phosphoglycerate mutase (Leishmania major) (UniProt Q4Q090). Put plainly: qHTS Validation Assay to Find Inhibitors of Phosphoglycerate Mutase (AID 504548). Note: series mostly up to about 58 µM; % is set by controls: 0 for no effect and ±100 for the full control effect. In short, it runs like this: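 Lm PGAM at 1.25 nM final with substrate in 100 mM TEA pH 7.6, 5 mM MgCl2, 0.01% Tween-20; 45 min at room temperature. Kinase-GloPlus added, 10 min, end-point luminescence read.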

The target in experiment [10] is Ubiquitin carboxyl-terminal hydrolase 1 (Homo sapiens) (UniProt O94782). As to the kind of experiment: Inhibitors of USP1/UAF1: Pilot qHTS (AID 504865). Note: nearly all actives have a fitted effect of over 35% in size. Note: potency is the fitted concentration of half-maximal effect. An outline of the steps:
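USP1/UAF1 complex at 1 nM preincubated 15 min at room temperature with compound, then Ub-Rho substrate added at 150 nM final. Fluorescence (480/540 nm) read kinetically in 50 mM HEPES pH 7.8, 0.5 mM EDTA, 1 mM TCEP, 0.1 mg/ml BSA, 0.01% Tween-20.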

Structures are written as SMILES. Records with an inconclusive call do not appear. Active and inactive are the calls of the source. Unless noted, calls come from the whole dose curve; as a rule, active = well fitted curve in the direction sought with a large enough effect; inconclusive = small, poorly fitted or top-dose-only effect, or another doubt; inactive = no such curve, though single readings can be large; an effect the other way counts as inactive or inconclusive.

Ubiquitin carboxyl-terminal hydrolase 1 (Homo sapiens), sequence (O94782 whole entry, looked up): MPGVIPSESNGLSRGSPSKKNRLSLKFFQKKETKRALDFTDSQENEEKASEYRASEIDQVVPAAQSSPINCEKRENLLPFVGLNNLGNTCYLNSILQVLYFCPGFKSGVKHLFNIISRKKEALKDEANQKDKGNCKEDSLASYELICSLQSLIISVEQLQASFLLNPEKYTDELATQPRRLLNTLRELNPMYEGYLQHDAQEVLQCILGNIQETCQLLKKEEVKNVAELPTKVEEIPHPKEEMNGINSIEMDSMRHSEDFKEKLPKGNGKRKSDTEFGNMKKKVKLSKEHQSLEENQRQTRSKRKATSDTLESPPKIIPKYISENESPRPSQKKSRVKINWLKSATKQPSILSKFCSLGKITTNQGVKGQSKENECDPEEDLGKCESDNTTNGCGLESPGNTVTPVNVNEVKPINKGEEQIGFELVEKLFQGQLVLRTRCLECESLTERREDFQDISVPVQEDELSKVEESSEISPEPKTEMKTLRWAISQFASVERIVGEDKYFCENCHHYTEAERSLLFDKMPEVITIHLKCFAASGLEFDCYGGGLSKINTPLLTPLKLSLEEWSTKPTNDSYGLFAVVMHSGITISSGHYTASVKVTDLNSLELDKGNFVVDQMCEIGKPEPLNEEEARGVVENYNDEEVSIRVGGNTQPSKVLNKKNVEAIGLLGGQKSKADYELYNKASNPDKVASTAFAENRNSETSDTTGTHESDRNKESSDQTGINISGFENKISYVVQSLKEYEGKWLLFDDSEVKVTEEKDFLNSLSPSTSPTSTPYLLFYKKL
Galactokinase (Homo sapiens), sequence (P51570 whole entry, looked up): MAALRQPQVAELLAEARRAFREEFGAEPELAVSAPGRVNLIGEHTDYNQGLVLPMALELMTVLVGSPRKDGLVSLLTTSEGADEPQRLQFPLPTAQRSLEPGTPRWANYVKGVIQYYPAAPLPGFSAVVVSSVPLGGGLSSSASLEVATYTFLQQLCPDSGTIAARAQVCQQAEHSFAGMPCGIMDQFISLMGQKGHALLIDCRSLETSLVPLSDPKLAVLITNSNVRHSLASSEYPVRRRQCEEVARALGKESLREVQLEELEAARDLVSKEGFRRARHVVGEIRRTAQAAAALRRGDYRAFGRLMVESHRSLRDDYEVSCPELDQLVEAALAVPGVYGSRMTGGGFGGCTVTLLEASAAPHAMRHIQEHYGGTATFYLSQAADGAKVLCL
Phosphoglycerate kinase, glycosomal (Trypanosoma brucei brucei), sequence (P07378 whole entry, looked up): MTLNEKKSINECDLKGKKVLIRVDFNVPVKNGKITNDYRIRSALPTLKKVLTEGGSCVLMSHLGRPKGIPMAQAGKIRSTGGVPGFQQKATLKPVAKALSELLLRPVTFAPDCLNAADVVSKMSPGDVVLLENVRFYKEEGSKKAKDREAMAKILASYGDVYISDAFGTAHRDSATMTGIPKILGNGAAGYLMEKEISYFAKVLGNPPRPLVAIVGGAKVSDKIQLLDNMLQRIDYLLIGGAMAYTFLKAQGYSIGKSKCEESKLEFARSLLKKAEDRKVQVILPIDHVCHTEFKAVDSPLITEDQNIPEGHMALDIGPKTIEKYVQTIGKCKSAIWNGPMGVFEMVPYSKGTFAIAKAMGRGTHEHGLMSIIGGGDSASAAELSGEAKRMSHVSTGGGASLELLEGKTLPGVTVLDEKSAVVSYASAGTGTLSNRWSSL
phosphoglycerate mutase (Leishmania major), sequence (Q4Q090 1-553): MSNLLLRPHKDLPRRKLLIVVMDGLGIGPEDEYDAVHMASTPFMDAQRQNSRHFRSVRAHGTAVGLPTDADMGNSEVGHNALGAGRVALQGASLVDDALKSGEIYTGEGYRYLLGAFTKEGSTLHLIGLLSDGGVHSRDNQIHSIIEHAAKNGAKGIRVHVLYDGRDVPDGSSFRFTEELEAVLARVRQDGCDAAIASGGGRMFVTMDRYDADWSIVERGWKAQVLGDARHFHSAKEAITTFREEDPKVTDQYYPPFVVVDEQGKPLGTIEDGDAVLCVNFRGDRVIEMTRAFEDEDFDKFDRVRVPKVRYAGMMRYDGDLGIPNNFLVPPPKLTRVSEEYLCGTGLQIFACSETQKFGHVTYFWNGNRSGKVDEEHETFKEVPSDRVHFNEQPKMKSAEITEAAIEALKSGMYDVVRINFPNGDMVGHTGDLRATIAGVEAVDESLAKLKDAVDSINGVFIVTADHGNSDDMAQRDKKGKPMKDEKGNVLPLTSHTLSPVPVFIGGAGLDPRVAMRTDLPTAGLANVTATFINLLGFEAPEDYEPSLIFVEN
Peptidyl-prolyl cis-trans isomerase NIMA-interacting 1 (Homo sapiens), sequence (Q13526 whole entry, looked up): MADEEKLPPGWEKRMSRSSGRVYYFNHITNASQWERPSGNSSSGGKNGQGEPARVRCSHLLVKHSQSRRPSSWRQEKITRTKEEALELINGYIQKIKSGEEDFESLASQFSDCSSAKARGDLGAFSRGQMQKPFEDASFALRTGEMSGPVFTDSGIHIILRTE
Thyrotropin-releasing hormone receptor (Homo sapiens), sequence (P34981 whole entry, looked up): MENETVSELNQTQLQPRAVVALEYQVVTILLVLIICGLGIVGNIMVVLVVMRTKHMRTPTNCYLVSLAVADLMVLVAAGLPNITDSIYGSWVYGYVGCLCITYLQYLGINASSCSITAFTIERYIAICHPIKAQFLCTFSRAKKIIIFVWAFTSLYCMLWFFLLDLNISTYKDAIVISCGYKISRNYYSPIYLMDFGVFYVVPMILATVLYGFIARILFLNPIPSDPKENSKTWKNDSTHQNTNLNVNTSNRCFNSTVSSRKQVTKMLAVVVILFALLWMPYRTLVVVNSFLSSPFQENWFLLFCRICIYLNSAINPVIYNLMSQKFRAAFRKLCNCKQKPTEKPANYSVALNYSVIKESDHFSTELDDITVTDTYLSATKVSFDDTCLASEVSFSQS
ATPase family AAA domain-containing protein 5 (Homo sapiens), sequence (Q96QE3 whole entry, looked up, the tested form may be a part): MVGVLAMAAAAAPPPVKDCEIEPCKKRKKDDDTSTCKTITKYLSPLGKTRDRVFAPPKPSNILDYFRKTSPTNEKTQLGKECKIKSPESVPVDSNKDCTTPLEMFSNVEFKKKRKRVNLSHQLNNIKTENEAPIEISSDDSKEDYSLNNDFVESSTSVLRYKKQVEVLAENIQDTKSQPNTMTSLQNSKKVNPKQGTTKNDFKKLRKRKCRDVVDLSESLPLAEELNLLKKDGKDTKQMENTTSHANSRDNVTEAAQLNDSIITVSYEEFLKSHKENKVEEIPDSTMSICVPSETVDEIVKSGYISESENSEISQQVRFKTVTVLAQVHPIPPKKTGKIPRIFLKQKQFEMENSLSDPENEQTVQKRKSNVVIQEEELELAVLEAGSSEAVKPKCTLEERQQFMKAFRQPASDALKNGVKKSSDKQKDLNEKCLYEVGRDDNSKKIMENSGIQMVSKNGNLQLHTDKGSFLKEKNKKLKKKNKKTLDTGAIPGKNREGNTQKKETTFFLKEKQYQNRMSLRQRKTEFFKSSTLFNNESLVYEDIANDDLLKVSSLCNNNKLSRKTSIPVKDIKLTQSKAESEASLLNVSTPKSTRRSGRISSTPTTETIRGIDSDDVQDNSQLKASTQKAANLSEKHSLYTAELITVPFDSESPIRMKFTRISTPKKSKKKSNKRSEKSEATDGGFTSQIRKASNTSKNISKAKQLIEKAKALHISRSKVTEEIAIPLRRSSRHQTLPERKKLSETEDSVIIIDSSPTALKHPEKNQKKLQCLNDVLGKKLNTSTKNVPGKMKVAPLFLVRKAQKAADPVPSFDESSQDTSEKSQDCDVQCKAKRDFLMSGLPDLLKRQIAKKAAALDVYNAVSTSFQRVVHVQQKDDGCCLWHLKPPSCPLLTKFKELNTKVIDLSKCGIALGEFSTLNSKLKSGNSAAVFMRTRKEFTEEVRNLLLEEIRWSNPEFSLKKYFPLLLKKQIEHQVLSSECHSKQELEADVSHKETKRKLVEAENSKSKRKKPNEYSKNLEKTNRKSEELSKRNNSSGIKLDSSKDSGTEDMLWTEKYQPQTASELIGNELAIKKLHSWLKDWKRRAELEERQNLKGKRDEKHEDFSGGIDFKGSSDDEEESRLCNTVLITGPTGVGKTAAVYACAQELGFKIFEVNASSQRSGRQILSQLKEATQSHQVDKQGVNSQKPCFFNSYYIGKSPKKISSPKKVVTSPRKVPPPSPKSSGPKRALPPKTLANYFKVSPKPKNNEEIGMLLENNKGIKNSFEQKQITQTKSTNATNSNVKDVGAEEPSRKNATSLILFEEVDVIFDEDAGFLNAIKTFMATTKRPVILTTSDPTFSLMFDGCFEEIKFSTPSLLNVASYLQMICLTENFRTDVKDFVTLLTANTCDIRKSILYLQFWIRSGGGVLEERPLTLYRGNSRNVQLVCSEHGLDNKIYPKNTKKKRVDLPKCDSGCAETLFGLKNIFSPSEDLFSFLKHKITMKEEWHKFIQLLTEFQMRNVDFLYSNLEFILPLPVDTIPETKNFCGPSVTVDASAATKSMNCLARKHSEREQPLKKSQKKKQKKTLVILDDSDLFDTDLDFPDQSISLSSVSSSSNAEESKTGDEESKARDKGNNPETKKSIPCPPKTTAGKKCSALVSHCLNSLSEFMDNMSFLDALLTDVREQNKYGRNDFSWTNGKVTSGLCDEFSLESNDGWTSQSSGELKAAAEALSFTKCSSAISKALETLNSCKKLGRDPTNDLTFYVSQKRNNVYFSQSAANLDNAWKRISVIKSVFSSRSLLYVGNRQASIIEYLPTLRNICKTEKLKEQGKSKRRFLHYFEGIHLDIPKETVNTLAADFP

On to `NCCCC(=O)O`, for which the outcome in [1], in [3], in experiment [4], in experiment [5], in experiment [6] and in [7] was inactive. Moreover, the result in [8] and in experiment [9] was inactive. In addition, the activation in [2] is -0.125% (inactive). The same compound gave a viability change in experiment [3] of 14.4%. Moreover, the Potency result in experiment [10] was “inactive”.

With `CCCOc1ccc2nc(NC(=O)OC)sc2c1`, in experiment [10], the Potency entry is “inactive”.

`C1CNCCN1`: the Potency result in [10] is “inactive”.

Turning to `COc1cc(C[C@H]2C(=O)OC[C@@H]2Cc2ccc(OC)c(OC)c2)ccc1O`, in experiment [10], the Potency entry was “inactive”.

Regarding `CN(C)CCCn1cc(C2=C(c3c[nH]c4ccccc34)C(=O)NC2=O)c2ccccc21`, in [10], the Potency is 50.1 µM (active).

On to `COC1C(OC(=O)/C=C/C=C/C=C/C=C/C(=O)O)CCC2(CO2)C1C1(C)OC1CC=C(C)C` (stereo unspecified), for which, in experiment [10], the Potency result is “inactive”.

Turning to `O=C(O)CC(O)(CC(=O)O)C(=O)O`, the Potency result in [10] was “inactive”.

With `CN[C@H]1CC[C@@H](c2ccc(Cl)c(Cl)c2)c2ccccc21`, the result in experiment [3], in experiment [4], in experiment [5], in experiment [6], in experiment [7] and in experiment [8] was inactive. Moreover, the compound was called inactive in experiment [9]. Moreover, in experiment [3], the viability change stood at 1.73%. For the same compound, the Potency entry in experiment [10] is “inactive”.
